Measured values: ChEMBL document CHEMBL4513146, “CO-ADD screening of Karazin Kharkiv National University (Ukraine) compounds”
Measured potencies and affinities stand elsewhere.

What follows are compounds tested on Staphylococcus aureus. Conditions: Concentration 32 ug.mL-1;; ASSAY_TEST Inhibition of Bacterial Growth; detection method Absorption (OD600); MEDIA CAMHB; plate type 384well; NBS; CORNING #3640; time 18 hr.
`O=C(Cn1nc2c(Sc3cccc(F)c3)nccn2c1=O)Nc1ccc(Br)cc1` was tested, and the Inhibition was 3%. Work on `Cc1ccc(NC(=O)Cn2nc3c4cc(-c5ccc(Cl)cc5)nn4ccn3c2=O)cc1F` yielded an Inhibition of 11.6%. Compound `CCOc1ccc(-n2ccn3c(SC(C)C(=O)Nc4ccc5c(c4)OCCO5)nnc3c2=O)cc1` (stereo not given) has an Inhibition of 14.02%. `CC(=O)c1ccc(NC(=O)Cn2nc3ccc(Sc4ccccc4)nn3c2=O)cc1` was tested, and the Inhibition was 5.54%. Work on `COC(=O)c1ccccc1NC(=O)Cn1nc2c(Oc3cccc(OC)c3)nccn2c1=O` yielded an Inhibition of -4.11%. `Cc1nnc2ccc(S(=O)(=O)N(Cc3cccc(F)c3)c3cccc(Cl)c3)cn12` gave an Inhibition of 1.14%. `Cc1cccc(Oc2nccn3c(=O)n(CC(=O)N4CCN(c5ccc(F)cc5)CC4)nc23)c1C` was tested, and the Inhibition was 3.93%. `Cc1ccc(-n2ccn3c(=O)n(Cc4ccc(Cl)cc4)nc3c2=O)cc1C` showed an Inhibition of 0.27%. In the case of `O=c1n(Cc2ccc(Cl)cc2)nc2ccc(-c3ccccc3)nn12`, the Inhibition is reported as 3.14%. `CC(C)c1nnc2c(SCC(=O)Nc3ccc(Cl)cc3C(F)(F)F)nc3ccccc3n12` gave an Inhibition of 2.01%. In the case of `CCCN(C)c1nccn2c(=O)n(CC(=O)Nc3ccc(OC)c(Cl)c3)nc12`, the Inhibition is reported as 16.13%. `CC(C)c1ccc(NC(=O)Cn2nc3c(SCc4ccccc4)nccn3c2=O)cc1` was tested, and the Inhibition was 1.97%. In the case of `COc1cccc(CN(c2ccc(Cl)cc2)S(=O)(=O)c2ccc3nncn3c2)c1`, the Inhibition is reported as -6.52%. `CCOc1ccc(NC(=O)Cn2nc3c4cc(-c5ccc(Cl)cc5)nn4ccn3c2=O)cc1` showed an Inhibition of 0.29%. `Cc1ccc(-c2cc3c4nn(CC(=O)NC5CCCC5)c(=O)n4ccn3n2)cc1C` gave an Inhibition of -0.99%. For `COc1ccccc1Cn1c(=O)c2sccc2n2c(=O)n(Cc3cccc(C)c3)nc12`, the Inhibition was 10.55%. For `Cc1ccc(NC(=O)CSc2nc3ccccc3n3c(C)nnc23)c(Br)c1`, the Inhibition was 15.19%. For `COc1cccc(-n2ccn3c(SCC(=O)c4ccc(F)cc4)nnc3c2=O)c1`, the Inhibition was 13.82%. With `Cc1c(Cl)cccc1-n1ccn2c(=O)n(Cc3ccc(F)cc3)nc2c1=O` the Inhibition was 2.79%. For `CSc1cccc(NC(=O)Cn2nc3c(SC4CCCCC4)nccn3c2=O)c1`, the Inhibition was -5.93%. For `CC(C)c1ccc(NC(=O)Cn2nc3c(N4CCCC4)nccn3c2=O)cc1`, the Inhibition was 2.8%. Work on `Cc1ccc(Sc2nccn3c(=O)n(CC(=O)N4CCN(c5ccccc5F)CC4)nc23)c(C)c1` yielded an Inhibition of 2.97%. `COc1ccc(-c2cc3c4nn(CC(=O)Nc5cc(OC)ccc5OC)c(=O)n4ccn3n2)cc1` was tested, and the Inhibition was 5.8%. `COc1ccc(-c2cc3c4nn(CC(=O)N5CCCc6ccccc65)c(=O)n4ccn3n2)cc1` showed an Inhibition of 6.07%. For `Cc1cccc(C)c1NC(=O)Cn1nc2c(N3CCSCC3)nc3ccccc3n2c1=O`, the Inhibition was -9.27%. For `Cc1nnc2c(SCC(=O)Nc3ccc4c(c3)OCCO4)nc3ccccc3n12`, the Inhibition was 5.53%. In the case of `COc1cccc(-n2ccn3c(SCC(=O)c4c[nH]c5ccccc45)nnc3c2=O)c1`, the Inhibition is reported as 3.92%. Work on `COc1ccc(NC(=O)CSc2nnc3c(=O)n(-c4ccccc4)ccn23)cc1OC` yielded an Inhibition of 9.52%. `CCCn1c(=O)c2sccc2n2c(=O)n(CC(=O)c3cccc(OC)c3)nc12` showed an Inhibition of 2.99%. Compound `COc1ccc(CCn2c(=O)c3sccc3n3c(=O)n(Cc4ccc(F)cc4)nc23)cc1OC` has an Inhibition of 2.92%. For `N#CCSc1nnc2c(=O)n(-c3ccccc3)ccn12`, the Inhibition was 13.33%. In the case of `CCc1nnc2ccc(S(=O)(=O)N(Cc3ccc(OC)c(F)c3)c3ccccc3)cn12`, the Inhibition is reported as -14.1%. With `CCc1nnc2c(SCC(=O)Nc3c(C)cc(C)cc3C)nc3ccccc3n12` the Inhibition was 7.54%. `Cc1ccc(N(Cc2cccc(C)c2)S(=O)(=O)c2cccn3c(C)nnc23)cc1` was tested, and the Inhibition was -2.01%. `COc1ccc(-c2cc3c4nnc(CCC(=O)NCc5cccs5)n4ccn3n2)cc1` showed an Inhibition of 11.44%. In the case of `Cc1cc(C)c(NC(=O)Cn2c(=O)c3nnc(C(C)C)n3c3ccccc32)c(C)c1`, the Inhibition is reported as 15.71%. Work on `Cc1ccc(NC(=O)Cn2nc3c(Oc4ccccc4)nccn3c2=O)c(Br)c1` yielded an Inhibition of 1.04%. Work on `COc1ccc(OC)c(NC(=O)Cn2nc3ccc(-c4ccc(C)cc4)nn3c2=O)c1` yielded an Inhibition of -7.96%. In the case of `CCCCn1c(=O)c2sccc2n2c(=O)n(CC(=O)N3CCC(Cc4ccccc4)CC3)nc12`, the Inhibition is reported as -14.82%. Compound `CCCCc1ccc(NC(=O)CSc2nnc3c4cc(-c5ccc(C)cc5)nn4ccn23)cc1` has an Inhibition of 10.93%.
